The nature of assay [1]: qHTS assay to identify small molecule agonists of the peroxisome proliferator-activated receptor delta (PPARd) signaling pathway - cell viability counter screen (AID 743211). Further: nearly all actives have a fitted effect of over 55% in size. The procedure, abridged:
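Luminescent ATP viability assay (CellTiter-Glo, 30 min RT) in UAS-bla HEK293H cells carrying the PPAR delta reporter construct, 3000 cells/well, after a 17 h compound treatment at 37 C.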

For assay [2], the target named is Peroxisome proliferator-activated receptor delta (Homo sapiens) (UniProt Q03181). In words: qHTS assay to identify small molecule agonists of the peroxisome proliferator-activated receptor delta (PPARd) signaling pathway (AID 743212; calls by dose curve). Put shortly: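 Cells expressing a UAS-driven beta-lactamase reporter (PPARd-bla HEK293H) were given test compounds after a 5 h settle and kept at 37 C. Reporter activity was then measured as FRET fluorescence using LiveBLAzer B/G substrate.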
(In general: In qHTS, concentration-response curves come from the screen itself.)

The target is the same in assay [3]. The experiment in a line: qHTS assay to identify small molecule antagonists of the peroxisome proliferator-activated receptor delta (PPARd) signaling pathway (AID 743215; active means well fitted inhibition curve with a large enough effect in the signal ratio in the repeat runs, not every such curve was filed as active; the % refers to the signal ratio;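 further: cells stimulated with agonist L165041 at 300 nM final during compound exposure; series mostly up to about 62 µM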). The procedure, abridged:
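Screen format: qHTS, antagonist mode. HEK293H PPARd-bla cells received compound and 300 nM L165041 (final), 17 h, 37 C. Beta-lactamase detected via FRET substrate fluorescence, 2 h, room temperature.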

A short description of assay [4]: qHTS assay to identify small molecule antagonists of the farnesoid-X-receptor (FXR) signaling pathway - cell viability counter screen (AID 743221; active means well fitted cell-killing curve with a large enough effect in the repeat runs, not every such curve was filed as active; further: nearly all actives have a fitted effect of over 50% in size). Put shortly: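 In GeneBLAzer FXR-UAS-bla HEK 293T cells stimulated with 50 uM chenodeoxycholic acid (final), compounds acted for 16 h at 37 C. Viability was assessed afterwards by CellTiter-Glo luminescence.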
Assay [5] can be described thus: qHTS assay to identify small molecule agonists of the vitamin D receptor (VDR) signaling pathway - cell viability counter screen (AID 743224). Further: series mostly up to about 63 µM; nearly all actives have a fitted effect of over 50% in size. The procedure, abridged: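 Counter screen for cytotoxicity: VDR-bla cells at 2,000 cells/well, 16 h compound exposure, then CellTiter-Glo luminescence after the beta-lactamase measurement.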
The nature of assay [6]: qHTS assay to identify small molecule antagonists of the vitamin D receptor (VDR) signaling pathway - cell viability counter screen (AID 743225). Further: nearly all actives have a fitted effect of over 50% in size. Put shortly:
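Luminescent cell viability (CellTiter-Glo) in VDR-bla HEK 293T cells after 16 h compound exposure at 37C in the presence of 3 nM final 1-alpha,25-dihydroxy vitamin D3.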

Assay [7] is described as follows: qHTS assay to identify small molecule agonists of the NFkB signaling pathway - cell viability counter screen (AID 1159515; calls by dose curve; further: series mostly up to about 61 µM; nearly all actives have a fitted effect of over 55% in size). Put shortly: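 Counter screen run alongside the NFkB-bla agonist assay: ME-180 reporter cells exposed to compounds for 5 hr, then lysed with CellTiter-Glo in the same wells. Luminescence, read after 30 min, reflects viable cells.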
The nature of assay [8]: qHTS assay to identify small molecule agonists of the endoplasmic reticulum stress response signaling pathway (AID 1159516; active means well fitted activation curve with a large enough effect in the signal ratio in the repeat runs, not every such curve was filed as active; the % refers to the signal ratio; further: potency means the concentration at half of the fitted maximal effect). The procedure, abridged: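 For this screen, HeLa cells stably carrying beta-lactamase under the ER stress response element received test compounds, positive controls or DMSO for 5 hr at 37 C; B/G FRET substrate was then added and dual-wavelength emission recorded.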

Assay [9] is described as follows: qHTS assay to identify small molecule antagonists of the retinoid-related orphan receptor gamma (ROR-gamma) signaling pathway - cell viability counter screen (AID 1159520). Further: nearly all actives have a fitted effect of over 50% in size. Further: potency means the concentration at half of the fitted maximal effect. The procedure, abridged:
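Tet-on ROR gamma CHO cells (1,000/well) were plated 4 hr, given compounds in DMSO for 2 hr at 37 C, then induced with 1 uM final doxycycline for 16 hr. Viability was read as ATP by CellTiter-Glo luminescence after 30 min.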

The target of assay [10] is Nuclear receptor ROR-gamma (Homo sapiens) (UniProt P51449). The experiment in a line: qHTS assay to identify small molecule antagonists of the retinoid-related orphan receptor gamma (ROR-gamma) signaling pathway (AID 1159521; further: nearly all actives have a fitted effect of over 50% in size; further: potency means the concentration at half of the fitted maximal effect). The procedure, abridged:
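CHO cells expressing RORγ under a TET-on promoter, luciferase under RORE control. Dox 1 uM final, 16 h; compounds added 2 h prior. Luminescence decrease measured.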

A short description of assay [11]: qHTS assay to identify small molecule agonists of the AP-1 signaling pathway - cell viability counter screen (AID 1159525; calls by dose curve; further: nearly all actives have a fitted effect of over 55% in size). The procedure, abridged:
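Each titration point was normalised to DMSO and tetra n-octyl ammonium bromide controls. The read was Cell Titer Glo luminescence after 30 min at RT, following 5 h compound exposure of ME-180 AP-1-bla cells at 37 °C.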

Assay [12] can be described thus: qHTS assay to identify small molecule agonists of the AP-1 signaling pathway (AID 1159526; calls by dose curve).
The nature of assay [13]: qHTS assay to identify small molecule antagonists of the peroxisome proliferator-activated receptor delta (PPARd) signaling pathway - cell viability counter screen (AID 743213). Further: nearly all actives have a fitted effect of over 50% in size. Put shortly: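 CellTiter-Glo was added to PPARd-bla HEK293H wells following 17 h compound treatment in the presence of 300 nM L165041. Luminescence was recorded after 30 min at room temperature.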

The target of assay [14] is Bile acid receptor (Homo sapiens) (UniProt Q96RI1). The experiment in a line: qHTS assay to identify small molecule agonists of the farnesoid-X-receptor (FXR) signaling pathway (AID 743220; active means well fitted activation curve with a large enough effect in the signal ratio in the repeat runs, not every such curve was filed as active; the % refers to the signal ratio). The procedure, abridged: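 FXR-UAS-bla HEK 293T cells carrying a UAS-driven beta-lactamase reporter were plated for 5 h at 37C/5% CO2, then exposed to DMSO-dissolved Tox21 10K compounds for 16 h at 37C. A LiveBLAzer B/G FRET substrate was loaded for 2 h at room temperature before fluorescence reading.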

Assay [15] deals with Vitamin D3 receptor (Homo sapiens) (UniProt P11473). In words: qHTS assay to identify small molecule agonists of the vitamin D receptor (VDR) signaling pathway (AID 743222; calls by dose curve). Put shortly: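 Using LiveBLAzer B/G FRET detection, agonism was scored in VDR-bla cells exposed overnight (16 h, 37C) to DMSO-dissolved compounds; substrate incubation was 2 h at room temperature.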
Assay [16] deals with Retinoic acid receptor RXR-alpha (Homo sapiens) (UniProt P19793). In words: qHTS assay to identify small molecule agonists of the RXR signaling pathway (AID 1159527; calls by dose curve; further: nearly all actives have a fitted effect of over 35% in size; further: potency means the concentration at half of the fitted maximal effect). The procedure, abridged:
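Beta-lactamase reporter assay, agonist format. Engineered HEK 293T line, charcoal-stripped FBS at 2%, overnight (16 hr) exposure, fluorescence at 460 and 530 nm after 405 nm excitation.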

The target in assay [17] is Vitamin D3 receptor (Homo sapiens) (UniProt P11473). In words: qHTS assay to identify small molecule antagonists of the vitamin D receptor (VDR) signaling pathway (AID 743223; active means well fitted inhibition curve with a large enough effect in the signal ratio in the repeat runs, not every such curve was filed as active; the % refers to the signal ratio). The procedure, abridged: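 Agonist 1alpha,25-dihydroxyvitamin D3 (3 nM in well) was added with each compound to VDR-bla cells preincubated 4 h. Cells stood 16 h at 37C, then FRET substrate 2 h at room temperature; fluorescence intensity recorded.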

Assay [18] concerns the target Bile acid receptor (Homo sapiens) (UniProt Q96RI1). In words: qHTS assay to identify small molecule antagonists of the farnesoid-X-receptor (FXR) signaling pathway (AID 743217; active means well fitted inhibition curve with a large enough effect in the signal ratio in the repeat runs, not every such curve was filed as active; the % refers to the signal ratio). Put shortly:
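Quantitative HTS, beta-lactamase reporter format: FXR-UAS-bla HEK 293T cells co-treated 16 h at 37 °C with compounds and 50 uM final chenodeoxycholic acid, then read by B/G FRET fluorescence.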

Assay [19] can be described thus: qHTS assay to identify small molecule agonists of the farnesoid-X-receptor (FXR) signaling pathway - cell viability counter screen (AID 743218). Further: nearly all actives have a fitted effect of over 45% in size. Put shortly: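 Same-well cytotoxicity check on FXR-UAS-bla HEK 293T cells: 5 h attachment, 16 h compound at 37 C, CellTiter-Glo luminescence read at room temperature after 30 min.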

Inconclusive results are not listed. Activity calls are given as the source filed them. Unless noted, the call rests on the fitted dose curve; in most records, active means well fitted curve in the direction sought with a large enough effect in the repeat runs; inconclusive means weak or mixed curves; inactive means no such curve, though single readings can be large; an effect the other way counts as inactive or inconclusive.

Bile acid receptor (Homo sapiens), sequence (Q96RI1 whole entry, looked up): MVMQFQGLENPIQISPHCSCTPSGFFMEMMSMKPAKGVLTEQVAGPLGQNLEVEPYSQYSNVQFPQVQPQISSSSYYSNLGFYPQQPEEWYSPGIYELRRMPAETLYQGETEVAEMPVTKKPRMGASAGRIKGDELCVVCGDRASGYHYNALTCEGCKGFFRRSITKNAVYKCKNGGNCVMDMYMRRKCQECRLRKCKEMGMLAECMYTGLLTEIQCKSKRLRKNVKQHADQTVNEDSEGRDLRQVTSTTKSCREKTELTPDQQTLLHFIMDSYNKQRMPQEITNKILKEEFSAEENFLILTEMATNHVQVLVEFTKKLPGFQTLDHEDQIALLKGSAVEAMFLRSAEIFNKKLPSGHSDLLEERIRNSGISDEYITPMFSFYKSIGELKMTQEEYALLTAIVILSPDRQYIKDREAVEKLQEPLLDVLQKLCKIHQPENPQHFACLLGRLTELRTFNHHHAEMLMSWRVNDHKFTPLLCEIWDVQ
Retinoic acid receptor RXR-alpha (Homo sapiens), sequence (P19793 whole entry, looked up): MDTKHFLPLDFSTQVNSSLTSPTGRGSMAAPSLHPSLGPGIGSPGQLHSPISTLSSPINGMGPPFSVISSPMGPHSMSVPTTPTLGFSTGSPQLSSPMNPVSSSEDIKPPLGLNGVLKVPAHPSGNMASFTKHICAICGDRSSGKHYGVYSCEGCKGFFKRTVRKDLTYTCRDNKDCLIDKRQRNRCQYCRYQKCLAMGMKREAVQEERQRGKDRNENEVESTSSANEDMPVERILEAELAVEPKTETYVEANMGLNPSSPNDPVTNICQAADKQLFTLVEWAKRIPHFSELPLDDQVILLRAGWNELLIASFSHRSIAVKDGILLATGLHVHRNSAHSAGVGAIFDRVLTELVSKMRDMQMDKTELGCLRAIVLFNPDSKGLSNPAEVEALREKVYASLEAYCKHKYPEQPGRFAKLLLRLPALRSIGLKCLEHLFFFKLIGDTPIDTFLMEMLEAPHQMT
Vitamin D3 receptor (Homo sapiens), sequence (P11473 whole entry, looked up): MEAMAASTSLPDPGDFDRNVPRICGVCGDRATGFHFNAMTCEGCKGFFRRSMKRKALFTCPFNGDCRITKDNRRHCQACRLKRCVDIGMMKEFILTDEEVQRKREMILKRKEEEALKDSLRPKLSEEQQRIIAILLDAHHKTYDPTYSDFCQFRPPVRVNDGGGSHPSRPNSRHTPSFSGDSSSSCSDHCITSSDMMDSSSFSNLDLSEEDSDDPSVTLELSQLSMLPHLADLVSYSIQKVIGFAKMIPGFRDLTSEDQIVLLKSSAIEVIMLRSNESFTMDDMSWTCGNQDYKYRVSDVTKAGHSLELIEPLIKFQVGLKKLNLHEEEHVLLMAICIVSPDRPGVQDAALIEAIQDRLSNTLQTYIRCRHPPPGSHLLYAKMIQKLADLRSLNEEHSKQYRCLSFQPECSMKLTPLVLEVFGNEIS
Peroxisome proliferator-activated receptor delta (Homo sapiens), sequence (Q03181 whole entry, looked up): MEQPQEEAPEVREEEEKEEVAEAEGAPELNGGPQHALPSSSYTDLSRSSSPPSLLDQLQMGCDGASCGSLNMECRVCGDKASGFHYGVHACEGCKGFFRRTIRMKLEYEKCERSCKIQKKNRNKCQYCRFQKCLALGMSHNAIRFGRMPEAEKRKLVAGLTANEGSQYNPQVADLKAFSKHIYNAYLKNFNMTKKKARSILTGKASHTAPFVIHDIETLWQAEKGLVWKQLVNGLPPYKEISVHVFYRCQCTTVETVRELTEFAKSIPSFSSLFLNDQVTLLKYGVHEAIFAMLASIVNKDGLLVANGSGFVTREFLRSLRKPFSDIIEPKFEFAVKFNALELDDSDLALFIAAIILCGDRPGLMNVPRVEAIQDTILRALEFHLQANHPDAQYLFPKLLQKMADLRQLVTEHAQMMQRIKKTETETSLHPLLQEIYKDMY

`CCCC[C@H]1CN(CC2CCOCC2)C(=O)OC12CCN(C1(C)CCN(C(=O)c3c(C)ncnc3C)CC1)CC2`: the Potency result in [1], in assay [4], in assay [5], in [6], in [7] and in assay [8] was “inactive” each time. Further, the Potency entry in assay [9], in [10], in assay [11] and in [12] was “inactive” throughout. In addition, the outcome in assay [2] and in assay [3] was inactive.
For `CC(C)c1ccc2c(C(C)C)cc(C(C)C)c(S(=O)(=O)O)c2c1`, the Potency result in [1], in [13], in assay [5], in assay [6], in [7] and in [8] was “inactive” throughout. Also, the Potency entry in assay [9], in assay [10] and in assay [16] was “inactive” throughout. In addition, the compound was classed as inactive in assay [2], in assay [14] and in assay [15].
Consider `NCc1ccccc1`, for which the Potency result in [1], in assay [13], in assay [17], in assay [5], in assay [7] and in [8] was “inactive” in each case. Moreover, the Potency result in assay [9], in [10], in assay [11] and in assay [12] was “inactive” throughout. Also, the compound was classed as inactive in assay [15].
Regarding `CC(C)(C)c1cc(O)c(C(C)(C)C)cc1O`, the call in [2] and in assay [15] was inactive. Moreover, the Potency result in [13], in assay [4], in [5], in assay [7], in [11] and in [12] was “inactive” in each case. Besides, the Potency was 5.49 µM (active) in assay [8], 48.6 µM (active) in assay [9] and 15.4 µM (active) in [10].
Turning to `CN1CCN(C2=Nc3ccccc3Sc3ccc(Cl)cc32)CC1`, the Potency result in assay [1], in assay [13], in [4], in assay [17], in [5] and in assay [6] was “inactive” each time. Also, the Potency result in assay [7], in [8], in assay [9], in assay [10] and in [16] was “inactive” in each case. Further, the outcome in assay [2] and in assay [3] was inactive.
Turning to `CCCCOC(O)CC` (stereo not given), the Potency entry in assay [1], in assay [13], in assay [19], in assay [4], in [5] and in assay [6] was “inactive” in each case. Moreover, the Potency result in assay [7], in assay [8], in assay [9], in assay [10], in assay [11] and in [12] was “inactive” each time. The compound was called inactive in assay [2], in [3], in [18], in assay [14] and in assay [15].
Consider `CN1CCC(OC(c2ccccc2)c2ccccc2)CC1`, for which the Potency result in assay [1], in [19], in assay [4], in assay [5], in assay [7] and in assay [8] was “inactive” each time. The Potency result in [9], in assay [10], in assay [11], in [12] and in assay [16] was “inactive” each time. The compound was called inactive in [2], in assay [14] and in assay [15].
As to `Nc1ccc(C(=O)Nc2ccccc2N)cc1`, the Potency entry in [1], in [4], in assay [5], in assay [6], in [7] and in assay [8] was “inactive” in each case. For the same compound, the Potency entry in assay [9] and in assay [12] was “inactive” in each case. In addition, in [2], the call was inactive.
Turning to `Oc1ccc(C(O)CNCCCCCCNCC(O)c2ccc(O)c(O)c2)cc1O` (stereo not given), the Potency entry in assay [1], in assay [13], in assay [19], in [4], in assay [17] and in assay [5] was “inactive” throughout. Also, the Potency result in assay [6], in assay [7], in assay [8], in assay [9], in [10] and in assay [12] was “inactive” each time. Moreover, the result in assay [2] and in assay [15] was inactive.
Consider `NCCCOCCOCCOCCCN`, for which the Potency entry in assay [1], in assay [13], in assay [5], in [6], in [7] and in assay [8] was “inactive” each time. For the same compound, the Potency entry in [9], in assay [11] and in assay [12] was “inactive” throughout. The compound was classed as inactive in [15]. Besides, the values for the Potency in [10] and in assay [16] were 17.2 µM (active) and 43.6 µM (active), respectively.

The values are drawn from PubChem BioAssay (Tox21).
